Assay outcomes as filed in PubChem BioAssay.
TDP1 cell noCPT = qHTS for Inhibitors of human tyrosyl-DNA phosphodiesterase 1 (TDP1): qHTS in cells in absence of CPT | DT40 Tdp1-/- hTDP1 cells, no CPT, ATP luminescence, 48 h | Potency, µM (highest dose often 46.2 µM), most hits filed as inhibitors | 420,000 tested, 15% active; further: nearly all actives have a fitted effect of over 55% in size
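A cellular qHTS used chicken DT40 cells lacking endogenous Tdp1 but carrying stably transfected human TDP1. Compounds were applied without camptothecin, and cell growth kinetics were judged by ATP-dependent luminescence after ≥48 hr.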
TDP1 cell CPT = DT40-hTDP1 cell growth loss with CPT. chicken DT40 Tdp1-/-;hTDP1 cells + 20 nM CPT, ATP luminescence, 48 h. Potency, µM (series often up to 46.2 µM), usual class: inhibitors. 420,000 tested, 12% active. AID 686979; further: nearly all actives have a fitted effect of over 55% in size
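Cell growth measured by CellTiter-Glo luminescence after a minimum 48 h, 37 C compound exposure with 20 nM CPT in Tdp1-knockout DT40 cells stably expressing hTDP1, seeded 400/well; qHTS titration format.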
HT1080 IDH1KD tx = toxicity to HT-1080 IDH1 knockdown cells (counter line) | HT-1080 IDH1 knockdown viability, ATP luminescence, 48 h | Potency, µM (series often up to 46.1 µM), usual class: cytotoxic | 360,000 tested, 2% active
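Assay cells: HT-1080 with IDH1 knockdown, 750 per well, RPMI/5% FBS. Exposure: 48 h at 37 °C following 2 h pre-incubation. Read: CellTiter-Glo luminescence; fitted concentration-response, curve class assigned.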
IL1B secr inh = inflammasome signaling inhibition, IL-1 beta readout. activity change, % at 57.5 µM. 360,000 tested, 4.7% active. THP-1 LPS/ATP IL-1B secretion, AlphaLISA, 16 h; hits give low values; in the data active means activity change below about -50%; inconclusive means mostly about -30% to -49%
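Secreted IL-1B measured by AlphaLISA bead assay after 16 h compound exposure of THP-1 cells; compounds (final up to 57.5 uM) added 1 h before LPS (250 ng/mL) and ATP (1.25 mM) stimulation; lower signal means less secretion.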
HT1080NT lethal = kills 2HG-producing HT-1080-NT fibrosarcoma cells. HT-1080-NT fibrosarcoma viability, CellTiter-Glo ATP luminescence, 48 h. Potency, µM (titrated, usually from 46.1 µM), actives largely listed as cytotoxic. 360,000 tested, 1.6% active;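 further: NT is the 2HG producing partner of a matched IDH1 knockdown line; nearly all actives have a fitted effect of over 55% in size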
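Viability of the 2HG-overproducing fibrosarcoma line after 48 hours of compound exposure at 37 degrees C was determined by luminescence with CellTiter-Glo, and concentration-effect curves were then fitted and categorized.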
ALOX12 inh = ALOX12 (human) lipoxygenase inhibition. Potency, µM (highest dose often 108 µM), most hits filed as inhibitors. purified 12hLO, xylenol orange hydroperoxide absorbance. 580,000 tested, 1.1% active. P18054
Target sequence (P18054 whole entry, looked up): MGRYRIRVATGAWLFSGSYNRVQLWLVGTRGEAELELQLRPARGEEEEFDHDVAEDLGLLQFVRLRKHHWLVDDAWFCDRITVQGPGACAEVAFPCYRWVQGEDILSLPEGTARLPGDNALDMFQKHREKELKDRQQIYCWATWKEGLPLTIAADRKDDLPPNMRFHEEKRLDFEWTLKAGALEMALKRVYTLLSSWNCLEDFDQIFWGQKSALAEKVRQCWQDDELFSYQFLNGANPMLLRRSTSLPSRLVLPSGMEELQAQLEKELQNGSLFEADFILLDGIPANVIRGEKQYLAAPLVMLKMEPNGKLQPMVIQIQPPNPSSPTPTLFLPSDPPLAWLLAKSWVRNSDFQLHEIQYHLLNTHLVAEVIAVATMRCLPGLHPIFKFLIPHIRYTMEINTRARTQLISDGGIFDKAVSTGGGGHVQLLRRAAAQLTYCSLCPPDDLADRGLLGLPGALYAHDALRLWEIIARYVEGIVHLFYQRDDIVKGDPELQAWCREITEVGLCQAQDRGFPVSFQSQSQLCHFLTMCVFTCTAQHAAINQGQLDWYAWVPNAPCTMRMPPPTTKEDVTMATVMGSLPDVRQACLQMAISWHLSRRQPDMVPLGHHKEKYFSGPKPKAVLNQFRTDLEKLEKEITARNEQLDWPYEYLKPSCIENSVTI
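Purified human 12hLO at 150 nM in 25 mM Hepes, 0.01% Triton X-100, pH 7.0, preincubated 15 min at room temperature with compound. Reaction started with 40 uM arachidonic acid, 30 min at room temperature. Hydroperoxide measured by Fe-xylenol orange, 573/405 nm absorbance ratio.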
A number is an active result; . = inactive; ? = inconclusive; / = no result given; [ ] = another dose, or the depositor's remark. Many of the other results were omitted from the sample, so hits are more common in it than they were. Unless noted, the call rests on the fitted dose curve; in most records, active means well fitted curve in the direction sought with a large enough effect; inconclusive means small, poorly fitted or top-dose-only effect, or another doubt; inactive means no such curve, though single readings can be large; an effect the other way counts as inactive or inconclusive.

SMILES	TDP1 cell noCPT	TDP1 cell CPT	HT1080 IDH1KD tx	IL1B secr inh	HT1080NT lethal	ALOX12 inh
O=C(NC1=NCCS1)C12CC3CC(CC(C3)C1)C2	.	.	.	.	.	.
NC(=O)C1CCN(Cc2nc3cc(Cl)ccc3c(=O)[nH]2)CC1	.	.	18µM	.	21µM	13µM
CCSc1nccc(-c2nn(-c3ccc(C)cc3)ccc2=O)n1	6.51µM	6.51µM	9.2µM	.	10.3µM	.
COCCOC(=O)c1c(C)oc2ccc(NS(=O)(=O)c3cccs3)cc12	.	.	.	.	.	.
Clc1cccc(Cl)c1-c1nnc2cccc(Cl)n12	?	.	.	?	.	.
O=C(NCCO)c1ccc2nc(-c3ccco3)c(-c3ccco3)nc2c1	20.6µM	?	.	.	.	?
Oc1ccc(F)c(CN2CCN(c3ncc(Cc4ccccc4)cn3)CC2)c1	25.9µM	?	?	.	?	.
O=C(NCCc1ccccc1)c1ccc(CSc2nc3ccncc3n2Cc2ccccc2F)cc1	?	15µM	/	/	/	.
CNC(=O)c1nc(-c2ccc(COc3ccc4c(c3)OCO4)cc2)no1	/	/	/	/	/	.
COCCn1c(SCC(=O)N2CCC(C)CC2)nc2ccccc2c1=O	?	?	.	.	.	.
COCCc1nncn1C1CCN(S(=O)(=O)c2ccc(F)cc2)CC1	/	/	/	/	/	.
O=C(c1cccc(Br)c1)N1CCN(c2cnn(-c3ccccc3)c(=O)c2Cl)CC1	16µM	?	.	.	.	.
O=C(/C=C/c1ccc(Cl)cc1Cl)N1CCN(c2ccccc2[N+](=O)[O-])CC1	?	.	.	-60	.	.
O=C(C1CC1)N1CC(Oc2ccc(-c3noc(C4CCOCC4)n3)cc2)C1	/	/	/	/	/	.
CCS(=O)(=O)Nc1ccc(C2=NN(C(C)=O)C(c3ccco3)C2)cc1 (stereo unspecified)	/	/	/	/	/	.
CCOc1ccc(N/C(N)=N/c2nc(CSc3nnc(C)s3)cc(=O)[nH]2)cc1	0.58µM	0.65µM	0.92µM	.	0.21µM	.
Cc1nnc([C@@H]2CC(F)(F)CN2S(=O)(=O)c2cccnc2)o1	/	/	/	/	/	.
CNC(=O)c1cccc(NC(=O)C(C)c2ccc3cc(OC)ccc3c2)c1 (stereo unspecified)	?	?	.	.	.	.
Nc1nnnn1Cc1nnc(SCc2cccc(Cl)c2)n1-c1ccccc1	/	/	/	/	/	.
CCOC(=O)N1CCN(c2cc(N3CCOCC3)c(F)cc2[N+](=O)[O-])CC1	?	.	.	.	.	.
COC(=O)CNC(=O)Cn1cc(C(C)=O)c2ccccc21	/	/	/	/	/	.
Cc1cnc(C(=O)N2[C@@H]3CC[C@H]2CC(NC(=O)c2ccc(F)cc2)C3)cn1 (stereo partly specified)	/	/	/	/	/	.
COc1ccccc1N1CCN(C(=O)c2cc3cn(C4CCCC4)cc3s2)CC1	/	/	/	/	/	.
CC(C)Cn1cnc2c1c(=O)n(CC(=O)NCCc1ccc(F)cc1)c(=O)n2Cc1ccccc1	/	/	/	/	/	.
CNC(=S)N/N=C(\C)c1ccccc1	13µM	7.31µM	.	.	?	.
SMILES	TDP1 cell noCPT	TDP1 cell CPT	HT1080 IDH1KD tx	IL1B secr inh	HT1080NT lethal	ALOX12 inh
Cc1cc2nc(N3CCN(C(=O)c4ccco4)CC3)sc2cc1C	21µM	?	.	.	.	.
CCNC(=O)CN(CC)S(=O)(=O)c1cccc2cc(C)cnc12	/	/	/	/	/	.
NC1=NC[C@H](Cc2ccccc2)N1CCc1cc(C(F)(F)F)cc(C(F)(F)F)c1	15µM	23µM	.	.	.	.
CN(C)CCCN(C(=O)c1ccco1)c1nc(-c2ccc(Cl)cc2)cs1	?	?	.	-54	.	?
CCCCc1nc2ccccc2c(N)c1CCC (tested in a mixture with another compound)	18µM	?	?	-97	?	.
COc1ccc(N(C(C)C(=O)N/N=C/c2ccc(OC)c(OC)c2)S(C)(=O)=O)cc1 (stereo unspecified)	.	?	.	.	.	.
CCN(CC)S(=O)(=O)c1ccc2c(c1)N(CC(=O)N1CCN(c3ccc(OC)cc3)CC1)C(=O)CO2	?	20.6µM	/	/	/	.
O=C(NC(=S)Nc1nc(-c2ccccc2)cs1)c1ccco1	.	?	.	.	.	.
CCOC(=O)N1CCN(Cc2cc(Cl)c3cccnc3c2O)CC1	0.461µM	0.82µM	3.26µM	.	5.8µM	?
O=C(NCc1ccc(F)cc1)c1ccc(CSc2nc3ccncc3n2Cc2ccc(F)cc2)cc1	.	23µM	/	/	/	.
Cc1cc(S(=O)(=O)N(C)C)cc(NS(=O)(=O)c2cccc(Cl)c2Cl)c1C	/	/	/	/	/	.
CC(C)N1C[C@H](O)C[C@H]1c1nnc2n1CCN(C(=O)COc1ccc(F)cc1)C2	/	/	/	/	/	.
COc1ccc(N2CCN(C(=O)c3ccc(F)cc3)CC2)c([N+](=O)[O-])c1	20.6µM	.	.	.	.	.
O=C(c1ccc2c(c1)OCO2)N1CCC(N2CCOCC2=O)CC1	/	/	/	/	/	.[6.33 µM]
CCNC(=O)c1cccnc1OC1CCN(C(=O)c2cc(F)ccc2F)C1 (stereo unspecified)	/	/	/	/	/	.
CC(=NNC(=S)N1CCCCC1)c1cccc(C)n1	0.018µM	0.0092µM	?	.	.	.
O=C(Nc1ccc(Cl)c(Cl)c1)c1ccc2c(c1)OCO2	?	.	.	.	.	.
CC(Cc1c[nH]c2ccccc12)NC(N)=O (stereo unspecified)	.	.	.	.	.	.
COc1ccc(NC(=O)COC(=O)c2c3c(nc4ccccc24)CCCC3)cc1Cl	7.31µM	20.6µM	?	?	?	.
CN(C)CCCNC(=O)C[C@H]1C[C@H](C(=O)N2CCCCC2)[C@@]2(C)c3[nH]c4cc(-c5ccco5)ccc4c3CCN2C1=O	?	?	.	.	?	.
Cc1cc(Oc2nc3ccccn3c(=O)c2/C=C(\C#N)C(=O)NC2CCS(=O)(=O)C2)ccc1Cl (stereo unspecified)	16.4µM	.	?	.	?	?
COc1ccc(NC(=O)C2=C(C)Nc3c(C(=O)Nc4ccc(C)cc4)cnn3C2c2cccc(Cl)c2)cc1 (stereo unspecified)	.	?	/	/	/	?
CC(NC(=O)C1(c2ccccc2)CC1)C12CC3CC(CC(C3)C1)C2 (stereo unspecified)	/	/	/	/	/	.
CN(C)c1ccc(C=C(c2nnnn2-c2ccccc2)c2nnnn2-c2ccccc2)cc1	16µM	21µM	.	.	.	.
CCOc1ccccc1N1CC(c2nc3ccccc3n2CCCOc2ccc(OC)cc2)CC1=O (stereo unspecified)	.	.	/	/	/	.
SMILES	TDP1 cell noCPT	TDP1 cell CPT	HT1080 IDH1KD tx	IL1B secr inh	HT1080NT lethal	ALOX12 inh
CCOc1ccc(OCCSc2nc(C)cc(=O)[nH]2)cc1	21µM	12µM	.	.	.	.
OCc1nc2ccccc2n1CC(O)Cn1ccc2ccccc21 (stereo unspecified)	13µM	16.4µM	.[9.24 µM]	.	.	.
O=S(=O)(NC1CCCCCC1)c1cccc(Cl)c1	?	?	.	?	.	.
O=C(CCl)N1CCCC1c1ccc2c(c1)OCCO2 (stereo unspecified)	1.16µM	0.731µM	18.4µM	-102.5	23.1µM	.
CN1C(=S)NC(C)(C)CC1(C)c1ccc(O)cc1O (stereo unspecified)	.	.	.	.	.	?
CCn1c(SCc2cccnc2)nnc1-c1c[nH]c2ccccc12	?	15µM	.	.	.	.
CC1=C(C)/C(=N/OC(=O)c2cccc([N+](=O)[O-])c2)C=CC1=O	21µM	21µM	18µM	.	?	/
CCCNC(=O)C1(C)CCCN(C(=O)COc2ccc(C(C)(C)C)cc2)C1 (stereo unspecified)	16µM	29µM	?	.	.	.
